This is an account of results in PubChem BioAssay (Tox21).

Experiment [1] can be described thus: qHTS assay to identify small molecule agonists of the vitamin D receptor (VDR) signaling pathway - cell viability counter screen (AID 743224). Also: series mostly up to about 63 µM; nearly all actives have a fitted effect of over 50% in size. A digest of the protocol:
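Compounds were pin-transferred onto VDR-bla cells plated 4 h earlier; following 16 h incubation at 37C, cell viability was quantified by CellTiter-Glo luminescence after 30 min at room temperature.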
(qHTS replaces the single test concentration by a dilution series.)

Experiment [2] can be described thus: qHTS assay to identify small molecule antagonists of the vitamin D receptor (VDR) signaling pathway - cell viability counter screen (AID 743225). Also: nearly all actives have a fitted effect of over 50% in size. Put shortly: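 Cytotoxicity toward the VDR-bla HEK 293T line was scored by ATP-based CellTiter-Glo luminescence, read in the wells already used for the beta-lactamase readout after 16 h compound treatment under 3 nM 1-alpha,25-dihydroxyvitamin D3 stimulation.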

Experiment [3] in a line: qHTS assay to identify small molecule agonists of the NFkB signaling pathway (AID 1159509; active = well fitted curve in the direction sought with a large enough effect in the signal ratio in the repeat runs, not every such curve was filed as active; the % refers to the signal ratio; also: series mostly up to about 61 µM). Put shortly: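 Agonist activity was read as beta-lactamase-driven FRET change (460 and 530 nm emission, 405 nm excitation) following 1.5 hr substrate loading at room temperature. Beforehand, ME-180 NFkB-bla reporter cells were treated with compounds for 5 hr at 37 C.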
The nature of experiment [4]: qHTS assay to identify small molecule agonists of the NFkB signaling pathway - cell viability counter screen (AID 1159515; calls by dose curve; also: series mostly up to about 61 µM; nearly all actives have a fitted effect of over 55% in size). A digest of the protocol: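 Parallel cytotoxicity counter screen in ME-180 cells carrying an NFkB-response-element beta-lactamase reporter, 2,000 cells/well. Compound exposure lasted 5 hr at 37 C, 5% CO2. Cell viability was quantified by CellTiter-Glo luminescence.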

Experiment [5] is described as follows: qHTS assay to identify small molecule agonists of the endoplasmic reticulum stress response signaling pathway (AID 1159516; active = well fitted activation curve with a large enough effect in the signal ratio in the repeat runs, not every such curve was filed as active; the % refers to the signal ratio). Put shortly:
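Using a HeLa line with an ESRE-driven beta-lactamase gene, agonist activity was measured by FRET substrate fluorescence (460 and 530 nm emission) after cells were treated with compounds for 5 hr at 37 C and 5% CO2.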

The nature of experiment [6]: qHTS assay to identify small molecule agonists of the endoplasmic reticulum stress response signaling pathway - cell viability counter screen (AID 1159517; calls by dose curve;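 also: HeLa cells carrying an ER stress response element beta-lactamase reporter; series mostly up to about 61 µM; nearly all actives have a fitted effect of over 50% in size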). A digest of the protocol: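 Cpd-treated ESRE-bla HeLa (5 hr, 37 C) → LiveBLAzer 2 hr RT → CellTiter-Glo 30 min RT → luminescence.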
The target in experiment [7] is Nuclear receptor ROR-gamma (Homo sapiens) (UniProt P51449). The experiment in a line: qHTS assay to identify small molecule antagonists of the retinoid-related orphan receptor gamma (ROR-gamma) signaling pathway (AID 1159521;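 also: CHO cells with doxycycline inducible ROR-gamma driving an RORE luciferase reporter; top concentration of the series differs between compounds; nearly all actives have a fitted effect of over 50% in size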). Put shortly: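 Readout: ONE-Glo luciferase luminescence, 30 min at room temperature. System: Tet-on RORγ CHO, RORE-LUC. Sequence: compound 2 h, doxycycline 1 uM final, 16 h at 37 C.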

Experiment [8] in a line: qHTS assay to identify small molecule agonists of the AP-1 signaling pathway - cell viability counter screen (AID 1159525; calls by dose curve; also: nearly all actives have a fitted effect of over 55% in size). A digest of the protocol:
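Each titration point was normalised to DMSO and tetra n-octyl ammonium bromide controls. The read was Cell Titer Glo luminescence after 30 min at RT, following 5 h compound exposure of ME-180 AP-1-bla cells at 37 °C.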

Experiment [9] in a line: qHTS assay to identify small molecule agonists of the AP-1 signaling pathway (AID 1159526; calls by dose curve).
Experiment [10] concerns the target Retinoic acid receptor RXR-alpha (Homo sapiens) (UniProt P19793). The experiment in a line: qHTS assay to identify small molecule agonists of the RXR signaling pathway (AID 1159527; calls by dose curve; also: nearly all actives have a fitted effect of over 35% in size). Put shortly:
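Reporter activation is measured as beta-lactamase activity via FRET substrate cleavage (emission 460/530 nm) in HEK 293T cells expressing an RXR-alpha-driven bla construct, following 16 hr compound exposure at 37 C.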

Experiment [11] can be described thus: qHTS assay to identify small molecule agonists of the RXR signaling pathway - cell viability counter screen (AID 1159529). Put shortly:
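Tox21 10K compounds were tested for cytotoxicity against GeneBLAzer RXR-alpha HEK 293T cells grown in 2% charcoal-stripped FBS. Exposure lasted 16 hr at 37 C, 5% CO2; viability read by CellTiter-Glo luminescence.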

Experiment [12] is described as follows: qHTS assay to identify small molecule antagonists of the retinoid acid receptor (RAR) signaling pathway - cell viability counter screen (AID 1159551). Also: nearly all actives have a fitted effect of over 35% in size. Put shortly:
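ATP-based viability, C3RL4 cells, 6 h at 37 C with 1 uM final retinol co-added after compound; luminescence read 30 min post CellTiter-Glo, RT.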

The nature of experiment [13]: qHTS assay to identify small molecule antagonists of the estrogen related receptor (ERR) signaling pathway from Tox21 library - cell viability counter screen (AID 1224834). Also: nearly all actives have a fitted effect of over 30% in size. Put shortly:
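Compounds in DMSO were pinned onto ERR cells that had been incubated for 6 h, and the plates were held at 37 C for 17.5 h. CellTiter-Fluor reagent was then added and fluorescence was measured after 30 min.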

Experiment [14] can be described thus: qHTS assay to identify small molecule antagonists of the retinoic acid receptor (RAR) signaling pathway (AID 1159552; also: nearly all actives have a fitted effect of over 50% in size). Put shortly: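 Overnight-plated C3RL4 reporter cells get compound, then retinol to 1 uM final; plates sit 6 hr at 37 C, 5% CO2. A luciferase reagent is added and light output recorded after 30 min at room temperature.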
A short description of experiment [15]: qHTS assay to identify small molecule agonists of the retinoic acid receptor (RAR) signaling pathway (AID 1159553). Also: potency is read from the fitted curve at half-maximal effect. A digest of the protocol:
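Quantitative high-throughput format: the Tox21 10K library was tested on C3RL4 RARE-luciferase cells for 6 hr at 37 C and 5% CO2, with luminescence measured after a 30 min room-temperature reagent step.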

A short description of experiment [16]: qHTS assay to identify small molecule antagonists of the retinoid-related orphan receptor gamma (ROR-gamma) signaling pathway - cell viability counter screen (AID 1159520). Also: nearly all actives have a fitted effect of over 50% in size. Put shortly:
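Tet-on ROR gamma CHO cells (1,000/well) were plated 4 hr, given compounds in DMSO for 2 hr at 37 C, then induced with 1 uM final doxycycline for 16 hr. Viability was read as ATP by CellTiter-Glo luminescence after 30 min.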

Experiment [17] relates to estrogen-related receptor alpha (ERRalpha) with PGC-1alpha coactivator, human. Briefly: qHTS assay to identify small molecule antagonists of the estrogen related receptor signaling pathway with the pleiotropic PPARgamma coactivator (PGC) (AID 1224821; calls by dose curve). Put shortly:
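Luminescence from One-Glo luciferase reagent (30 min, room temperature) measured after 18 h compound treatment at 37 °C. Cells carry the PGC/ERR reporter and were seeded 6 h prior to dosing.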

Results filed as inconclusive are left out. Unmarked numbers belong to inactive results. Calls of active or inactive are those of the source. Unless noted, calls follow the shape of the dose curve; as a rule, active = well fitted curve in the direction sought with a large enough effect in the repeat runs; inconclusive = weak or mixed curves; inactive = no such curve, though single readings can be large; an effect the other way counts as inactive or inconclusive.

Sequence of Retinoic acid receptor RXR-alpha (Homo sapiens) (P19793 whole entry, looked up): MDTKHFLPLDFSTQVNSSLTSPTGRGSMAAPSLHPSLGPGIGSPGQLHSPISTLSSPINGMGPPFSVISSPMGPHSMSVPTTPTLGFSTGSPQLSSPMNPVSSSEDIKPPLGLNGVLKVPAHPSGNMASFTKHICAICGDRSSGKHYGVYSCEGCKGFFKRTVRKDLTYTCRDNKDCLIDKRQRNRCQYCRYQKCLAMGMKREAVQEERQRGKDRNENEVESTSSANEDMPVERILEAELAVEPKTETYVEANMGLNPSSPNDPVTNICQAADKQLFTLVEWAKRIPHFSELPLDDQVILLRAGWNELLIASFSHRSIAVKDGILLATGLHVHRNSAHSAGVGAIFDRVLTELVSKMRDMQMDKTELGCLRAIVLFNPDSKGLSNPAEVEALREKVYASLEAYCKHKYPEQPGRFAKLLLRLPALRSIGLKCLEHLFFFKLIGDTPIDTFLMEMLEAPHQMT

For the compound `COCCc1ccc(OCC2CO2)cc1` (stereo not drawn), the Potency result in [1], in experiment [6], in experiment [10] and in [13] was “inactive” each time. The compound was called inactive in [2], in experiment [3], in experiment [4], in experiment [5], in experiment [7] and in experiment [8]. The call in experiment [9], in experiment [11] and in [12] was inactive.

On to `C#CC(C)N(C)C(=O)Nc1ccc(Cl)cc1` (stereo not drawn), for which the Potency result in [1], in experiment [6] and in [10] was “inactive” throughout. In addition, the compound was classed as inactive in [2], in [3], in experiment [4], in experiment [5], in experiment [7] and in experiment [9]. Besides, the result in experiment [11], in [12] and in [14] was inactive. Also, the Potency in [15] was 38.5 µM (active).

For the compound `O=C(CCN1CCN(CCO)CC1)N1c2ccccc2Sc2ccc(C(F)(F)F)cc21`, the Potency result in experiment [1], in experiment [6] and in [13] was “inactive” throughout. The compound was classed as inactive in experiment [2], in experiment [3], in experiment [4], in experiment [5], in experiment [16] and in [7]. Moreover, the outcome in [9], in experiment [11] and in experiment [12] was inactive.

For `C[C@H](N)[C@H](O)c1cccc(O)c1`, the Potency result in [1], in experiment [6], in experiment [10], in experiment [15] and in [13] was “inactive” in each case. Moreover, the call in [2], in experiment [3], in [4], in experiment [5], in experiment [7] and in experiment [8] was inactive. Besides, the result in [9], in experiment [11] and in [12] was inactive.

For `Cc1cc2cc3c(C)cc(=O)oc3c(C)c2o1`, the Potency entry in [1], in [6], in experiment [10] and in [13] was “inactive” each time. Besides, the compound was called inactive in experiment [2], in [3], in experiment [4], in experiment [16], in experiment [7] and in experiment [8]. Moreover, the result in [9], in experiment [11], in [12] and in [14] was inactive.

Consider `COC(=O)c1ccccc1C(=O)c1ccc(OCCN2CCCCC2)cc1`, for which the Potency entry in [1], in experiment [6] and in experiment [10] was “inactive” in each case. The compound was classed as inactive in [2], in experiment [3], in experiment [4], in [5], in [7] and in [9]. For the same compound, the compound was called inactive in experiment [11] and in [12].

In the case of `CC(C)OC(=O)CCCCC(=O)OC(C)C`, the Potency result in experiment [1] and in experiment [6] was “inactive” in each case. Further, the outcome in experiment [2], in [3], in [4], in experiment [5], in experiment [7] and in experiment [8] was inactive. Besides, the result in [9], in [11], in experiment [12] and in experiment [14] was inactive.

Turning to `C=C(C)C(=O)OCCNC(C)(C)C`, the Potency entry in experiment [1], in experiment [6] and in [13] was “inactive” each time. Also, the outcome in experiment [2], in experiment [3], in [4], in experiment [5], in [16] and in experiment [7] was inactive. The result in experiment [9], in experiment [11] and in [12] was inactive.

As to `CCN(CC)CC(=O)Nc1c(C)cccc1C`, the outcome in [17] was inactive.

Consider `NC(CO)C(=O)NNCc1ccc(O)c(O)c1O` (stereo not drawn), for which the compound was classed as inactive in [17].
